Experiment [1] is described as follows: NCI Yeast Anticancer Drug Screen. Data for the rad50 strain (AID 155).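 Note: 0% = growth of vehicle-only cultures of the same strain.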 Particulars: S. cerevisiae rad50 strain growth inhibition; at 50.0 µM; active compounds read high. An outline of the steps:
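Yeast carrying a defined DNA repair defect were exposed to test compounds, and growth was compared with vehicle-treated controls to give percent inhibition.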

Experiment [2] can be described thus: NCI Yeast Anticancer Drug Screen. Data for the mec2-1 strain (AID 157). The note with it: S. cerevisiae mec2-1 strain, at 50.0 µM, active compounds read high. The method, boiled down: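 Compounds were applied to mec2-1 yeast cells. Their growth was then compared with that of vehicle-treated cultures to give growth inhibition.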
The nature of experiment [3]: NCI Yeast Anticancer Drug Screen. Data for the sgs1 mgt1 strain (AID 161).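 Note: 0% = growth of cultures given vehicle only.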 The note with it: S. cerevisiae sgs1 mgt1 strain, at 50.0 µM, active compounds read high. An outline of the steps:
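Yeast cells carrying a defined DNA-repair defect were exposed to test compounds. Growth inhibition was measured relative to vehicle-treated controls.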

Experiment [4] in a line: NCI Yeast Anticancer Drug Screen. Data for the cln2 rad14 strain (AID 165).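 Note: 0% = growth equal to vehicle treated cultures.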 The note with it: S. cerevisiae cln2 rad14 strain, at 50.0 µM, active compounds read high. The method, boiled down: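 Strain: cln2 rad14 yeast, altered in cell cycle control and DNA damage repair. Read-out: growth inhibition vs vehicle.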
Experiment [5] in a line: NCI Yeast Anticancer Drug Screen. Data for the bub3 strain (AID 167). Particulars: S. cerevisiae bub3 mutant strain, at 50.0 µM, active compounds read high. An outline of the steps: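 Compounds were applied to a genetically altered yeast strain carrying a cell-cycle control defect. Growth inhibition was scored against vehicle-treated controls.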
Experiment [6] can be described thus: NCI Yeast Anticancer Drug Screen. Data for the mlh1 rad18 strain (AID 175). The note with it: S. cerevisiae mlh1 rad18 strain growth inhibition; at 50.0 µM; active compounds read high. An outline of the steps:
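A repair-deficient yeast strain is exposed to test compound, and growth is scored relative to vehicle-treated controls.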

The panel holds about 79,000 compounds, 15% with a hit somewhere; the sample as a whole holds those more often. Values without a mark were called inactive. Activity calls are given as the source filed them. Cut-off read from the data, not from the text of the source: active = growth inhibition above about 70%; inactive = the rest.

As to `O=C(CCc1ccccc1Cl)CC(=O)CC(O)(c1ccccc1)c1ccccc1`, the growth inhibition is 68% in experiment [1]; 57.5% in experiment [2]; 70.5% (active) in experiment [3]; 42.2% in experiment [4]; 39.4% in experiment [5]; 61.9% in experiment [6].
`CCCCOCC(=O)NC1CCCCC1`: the growth inhibition in experiment [1] was 29.9%; in experiment [2], -30.4%; in experiment [3], -39.4%; in experiment [4], -10.2%; in experiment [5], -24.1%; in experiment [6], 33.6%.
`CC(C)(c1ccc([N+](=O)[O-])cc1)[N+](=O)[O-]`: the growth inhibition was 11.1% in experiment [1]; 10.3% in experiment [2]; 1.6% in experiment [3]; -7.4% in experiment [4]; -11.8% in experiment [5]; -4.55% in experiment [6].
As to `CCOC(=O)C(Cc1ccc(O)cc1)NC(=O)C(CSC(c1ccccc1)(c1ccccc1)c1ccccc1)NC(c1ccccc1)(c1ccccc1)c1ccccc1` (stereo not given), the growth inhibition is 4.85% in experiment [1]; 0.8% in experiment [2]; -14.8% in experiment [3]; -1.65% in experiment [4]; -5.05% in experiment [5]; 9.55% in experiment [6].
Turning to `COCCN(CCOC)C(=O)Nc1cccc(Cl)c1`, the growth inhibition was 30.4% in experiment [1]; 6.3% in experiment [2]; 15.9% in experiment [3]; 8.35% in experiment [4]; 5.45% in experiment [5]; 10.2% in experiment [6].
Regarding `Cc1c(C(=O)CC(=O)C(=O)Nc2ccc(Cl)cc2)[n+](=O)c2ccccc2n1[O-]`, the growth inhibition in experiment [1] is 9.9%; in experiment [2] it was -2.25%; in experiment [3], 0.65%; in experiment [4] it was 19.4%; in experiment [5], 8.35%; in experiment [6], -0.3%.
On to `O=c1[nH]c(=O)n(C2CC(O)C(CO)O2)cc1C#Cc1ccc(F)cc1` (stereo not given), for which the growth inhibition in experiment [1] is -3.45%; in experiment [2], 19.2%; in experiment [3], -15.2%; in experiment [4], -5.6%; in experiment [5], 3.85%; in experiment [6], -8.95%.
Consider `N#C/C(=C\c1ccc[nH]1)C(=O)c1ccccc1`, for which the growth inhibition was -5.7% in experiment [1]; -11.8% in experiment [2]; -18.9% in experiment [3]; 16.5% in experiment [4]; 1.15% in experiment [5]; -28.6% in experiment [6].
Take `C/C(=N\N=C(/C)c1cccc2ccccc12)c1cccc2ccccc12`: the growth inhibition was -8.9% in experiment [1]; -0.65% in experiment [2]; 4.7% in experiment [3]; -15.9% in experiment [4]; -17.7% in experiment [5]; -36.2% in experiment [6].
As for `CCC(C)N(C(C)=O)C(C)CC` (stereo not given), the growth inhibition in experiment [1] was -4.15%; in experiment [2] it was -17.2%; in experiment [3], -13.4%; in experiment [4], 15.2%; in experiment [5], 2%; in experiment [6], 1.85%.
With `C/C(CC(=O)Nc1cccc([N+](=O)[O-])c1)=N\NC(=O)CC#N`, the growth inhibition in experiment [1] was -3.45%; in experiment [2] it was -13.3%; in experiment [3] it was 0.55%; in experiment [4] it was 12.1%; in experiment [5], -8.45%; in experiment [6] it was 2.35%.
For the molecule `COC(=O)c1ccc(C(=O)OC)c2nn3c(N)nnc3nc12`, the growth inhibition in experiment [1] was 8.85%; in experiment [2], 15%; in experiment [3] it was 7.55%; in experiment [4], -12.4%; in experiment [5], 9.15%; in experiment [6], 2.9%.
As for `CCOC(=O)Cc1nc2sc(C)c(-c3ccccc3)c2c(=O)[nH]1`, the growth inhibition in experiment [1] was 32.4%; in experiment [2], 19.6%; in experiment [3], 27.5%; in experiment [4], 3.35%; in experiment [5], 17.2%; in experiment [6] it was 31.4%.
Take `Nc1c(I)cc([N+](=O)[O-])cc1I`: the growth inhibition in experiment [1] was 32.8%; in experiment [2], 2.6%; in experiment [3], 18%; in experiment [4], -16.4%; in experiment [5], 25.9%; in experiment [6], 19.9%.
For the molecule `CC(=O)Nc1ccc2c(c1)Cc1cc(Cl)c(Cl)cc1-2`, the growth inhibition in experiment [1] is 57.5%; in experiment [2] it was -4.05%; in experiment [3], 31.7%; in experiment [4] it was -17.1%; in experiment [5] it was -3.7%; in experiment [6] it was 37.6%.
Consider `COc1ccc2nc(NC(=O)C(=O)C(C)C(=O)c3ccc(Cl)cc3)sc2c1` (stereo not given), for which the growth inhibition in experiment [1] was -10.1%; in experiment [2], 4.85%; in experiment [3], -8.65%; in experiment [4], -5.9%; in experiment [5], -2.55%; in experiment [6] it was -0.25%.
With `O=c1c(CN(CCO)CCO)c(-c2ccccc2)sc2ccccc12`, the growth inhibition in experiment [1] was -3.45%; in experiment [2], -24.6%; in experiment [3] it was -28.1%; in experiment [4], 13.1%; in experiment [5], -13.8%; in experiment [6] it was 14.7%.
On to `CC(=O)CC(=O)Nc1ccccc1Cl`, for which the growth inhibition was 19.4% in experiment [1]; -4.6% in experiment [2]; 24.2% in experiment [3]; -5.75% in experiment [4]; -4.9% in experiment [5]; 16.4% in experiment [6].
On to `Cc1n[nH]c(=O)[nH]c1=O`, for which the growth inhibition was -25.2% in experiment [1]; -24.8% in experiment [2]; -2.7% in experiment [3]; 3.45% in experiment [4]; -0.85% in experiment [5]; 2.55% in experiment [6].
With `CCCC1c2c(cc(=O)[nH]c2O)C(=O)N1Cc1ccccc1` (stereo not given), the growth inhibition in experiment [1] is -10.2%; in experiment [2] it was -16.5%; in experiment [3] it was -14.4%; in experiment [4] it was 17.8%; in experiment [5], -17.6%; in experiment [6], -0.9%.
